In PubChem BioAssay (NCATS):
Results filed as inconclusive are left out. Activity calls are given as the source filed them. Calls come from the whole dose curve; as a rule, active = well fitted inhibition curve with a large enough effect; inconclusive = small, poorly fitted or top-dose-only effect; inactive = flat fitted curve, though single readings scatter.

tested on: HEK293; test: Cytotoxic Profiling of Annotated Libraries Using Quantitative High-Throughput Screening (AID 1296008); details: Five cell lines viability, CellTiter-Glo ATP luminescence, 48-72 h; max response: stronger effect = lower value; note: nearly all actives have a fitted effect of over 60% in size
Summary of the method: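 Cytotoxicity was measured as CellTiter-Glo ATP luminescence, read after 10 min at room temperature. Compound treatment of the cells lasted 48 or 72 hr at 37 degrees Celsius in a qHTS format.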
% is set by controls: 0 for no effect and ±100 for the full control effect; potency is the fitted concentration of half-maximal effect.

SMILES	max response	Potency
O=c1[nH]ccc2cc(OC3CCNCC3)ccc12	-16.8% (inactive)	–
C=C1C(=O)O[C@@H]2[C@H]1CCC(C)=C1CCC(=O)O[C@]12C	–	14.6 µM (active)
Cc1cnc(Nc2ccc(F)cc2Cl)nc1-c1c[nH]c(C(=O)NC(CO)c2cccc(Cl)c2)c1 (configuration not stated)	–	5.8 µM (active)
O=C1NC(=O)C(c2cn3c4c(cccc24)CCC3)C1c1c[nH]c2ccccc12 (configuration not stated)	–	1.03 µM (active)
Cc1ccc(C(=O)N(CCCN)C(c2nc3cc(Cl)ccc3c(=O)n2Cc2ccccc2)C(C)C)cc1 (configuration not stated)	–	0.0092 µM (active)
COC(=O)N[C@@H](C)CNc1nccc(-c2cn(C(C)C)nc2-c2cc(Cl)cc(NS(C)(=O)=O)c2F)n1	–	11.6 µM (active)
O=C(c1ccccc1)c1ccc2nc(NC(=O)c3csc(C4CCN(c5ncnc6ccsc56)CC4)n3)[nH]c2c1	–	5.17 µM (active)
CNC12CC3C[C@@](C)(C1)C[C@](C)(C3)C2	-16.8% (inactive)	–
O=C(Nc1ccc(Cl)cc1F)c1ccccc1O	–	16.4 µM (active)
Nc1nc(Nc2ccc(S(N)(=O)=O)cc2)n(C(=S)Nc2c(F)cccc2F)n1	–	8.2 µM (active)
CNC(=O)c1ccccc1Nc1cc(Nc2ccc(N3CCOCC3)cc2OC)ncc1C(F)(F)F	–	6.51 µM (active)
COC(=O)C1(C)c2[nH]c3ccccc3c2CCN1C(=O)CCl (configuration not stated)	–	7.31 µM (active)
CCN(CC)c1ccc2c(O)c(C=Nc3ccc(CC(=O)O)c(-c4c5c(nc6ccccc46)CCC(C(=O)NN)C5)c3)c(=O)oc2c1 (configuration not stated)	–	11.6 µM (active)
Cc1ccc(NC(=O)c2ccc(CN3CC[C@H](N(C)C)C3)c(C(F)(F)F)c2)cc1Nc1nccc(-c2cncnc2)n1	–	5.63 µM (active)
CC1(C)CCC[C@]2(C)[C@H]3CC(=O)O[C@]3(C)CC[C@@H]12	-37.4% (inactive)	–
COc1cc2ncnc(N3CCC(Oc4cnc5ccccc5n4)C3)c2cc1OC (configuration not stated)	–	0.366 µM (active)

SMILES	max response	Potency
C/C=C/c1ccc(O[C@@H]2O[C@H](CO)[C@@H](O)[C@H](O)[C@H]2O)c(OC)c1	–	11.4 µM (active)
O=C(c1cccc(Cl)c1F)N1CCN(Cc2cccc(Nc3nccs3)n2)CC1	–	1.03 µM (active)
COc1ccc(Oc2cc(C)c(-c3csc(NC(=O)c4ccncc4)n3)c(C)c2)cc1	–	0.326 µM (active)
COc1ccc(CC2C(=O)NC(C)C(=O)N(C)C3Cc4ccc(cc4)Oc4cc(ccc4OC4OC(CO)C(O)C(O)C4O)CC(C(=O)NC(C)C(=O)NC(C)C(=O)N2C)N(C)C3=O)cc1 (configuration not stated)	–	0.0551 µM (active)
CC1(C)CC[C@]23CO[C@@]4(CCC5[C@@]6(C)CC[C@H](O[C@@H]7OC[C@H](O[C@@H]8O[C@H](CO)[C@@H](O)[C@H](O)[C@H]8O)[C@H](O)[C@H]7O[C@@H]7O[C@H](CO)[C@@H](O[C@@H]8O[C@H](CO)[C@@H](O)[C@H](O)[C@H]8O)[C@H](O)[C@H]7O)[C@@](C)(CO)C6CC[C@@]5(C)[C@]4(C)C[C@H]2OC2OCC(O)C(O)C2O)C3C1 (some centres not stated)	–	2.45 µM (active)
CC(C)(C)c1cc(Br)cc([C@H](CC(=O)O)NC(=O)CNC(=O)c2cc(O)cc(NC3=NCC(O)CN3)c2)c1 (some centres not stated)	-3.62% (inactive)	–
CCS(=O)(=O)N1CCN(c2ccc(Nc3ncc(C(N)=O)c(NC4CC4)n3)cc2)CC1	–	7.31 µM (active)
Cc1ccccc1-n1c([C@H](C)Nc2nc(N)nc3nc[nH]c23)nc2cccc(C)c2c1=O	–	16.4 µM (active)
c1cc(Nc2cc(C3CC3)[nH]n2)nc(Nc2ccc3nc[nH]c3c2)n1	–	1.16 µM (active)
CN(C)c1nc(NC2CCC(NC(=O)c3ccc(F)c(F)c3)CC2)nc2ccccc12 (configuration not stated)	–	16.4 µM (active)
CCc1cccc(CC)c1NC(=O)c1nn(C)c2c1CCc1cnc(Nc3ccc(C(=O)NC4CCN(C)CC4)cc3OC(F)(F)F)nc1-2	–	1.78 µM (active)
Oc1ccc(CNc2ccccc2F)c2cccnc12	–	18.4 µM (active)
CNC(=O)c1ccccc1Nc1nc(Nc2ccc3c(c2OC)CCC[C@@H](N2CCN(CCO)CC2)C3)ncc1Cl	–	5.8 µM (active)
CC(C)(C#N)c1ccc(N2C(=O)OCc3cnc4ccc(-c5cnc6ccccc6c5)cc4c32)cc1	–	7.31 µM (active)
Cc1c(C(=O)Nc2ccc(N3CC(C)OC(C)C3)nc2)cccc1-c1ccc(OC(F)(F)F)cc1 (configuration not stated)	–	9.2 µM (active)
CC(=O)NC1=NN(C(C)=O)C(C)(c2ccccc2)S1 (configuration not stated)	–	4.11 µM (active)
